Marburg entry inh: blocks Marburg virus binding to or entry into cells; Potency, µM (titrated, usually from 37.8 µM), for the others: top-dose activity change, negative = inhibition, most hits filed as inhibitors; AID 540276; hit rate 1.8% among 300,000; Marburg virus pseudotyped entry inhibition, cell reporter; calls by dose curve; tested in HEK293 cells; note: potency is the fitted concentration of half-maximal effect; % is set by controls: 0 for no effect and ±100 for the full control effect
Lassa entry inh: inhibitors of Lassa virus binding or cell entry; Lassa virus pseudotype entry inhibition, cell reporter; Potency, µM (top dose mostly 37.9 µM), inactives show at the top dose activity change, negative = inhibition, actives largely listed as inhibitors; hit rate 1.2% among 300,000; calls by dose curve; tested in HEK293 cells; note: potency is the fitted concentration of half-maximal effect; % is set by controls: 0 for no effect and ±100 for the full control effect; nearly all actives have a fitted effect of over 50% in size
AMA1 RON2 block: AMA1-RON2 (P. falciparum) interaction inhibition | AlphaScreen AMA1-biotinylated RON2 peptide binding | Potency, µM (doses to about 58.2 µM), for the others: top-dose activity change, negative = inhibition, most hits filed as inhibitors | hit rate 0.2% among 360,000 | AID 720542; active = well fitted inhibition curve with a large enough effect; inconclusive = small, poorly fitted or top-dose-only effect; inactive = no such curve, though single readings can be large or run the other way;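 note: potency is the fitted concentration of half-maximal effect; 0% = vehicle wells and -100% = peptide control; nearly all actives have a fitted effect of over 45% in size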
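AMA1 (3D7) with his tag at 25 nM final met compounds first, then biotinylated RON2 peptide at 25 nM; detection used donor plus acceptor beads, 10 µg/mL apiece, read by AlphaScreen after 30 min at room temperature.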
CHX counter: affects cycloheximide protein synthesis inhibition readout, counter-screen; cell reporter, cycloheximide protein synthesis inhibition counterscreen; max response, %; hit rate 12% among 300,000; AID 2314; in the data active = max response mostly above about 13%, no sharp cut-off; inactive = mostly below about 14%; note: read at 38.3 µM for the half of the compounds with a filed dose; 0% is about no effect
Shiga toxin inh: Shiga toxin inhibition. Vero cells, Shiga toxin protein synthesis inhibition reporter. inhibition, % at 38.7 µM. hit rate 9.2% among 290,000. AID 2315; in the data active = inhibition mostly above about 28%, no sharp cut-off; inactive = mostly below about 43%; note: 0% is about no effect
* marks the source's active call; other numbers are inactive results; ? = inconclusive; nt = no result given; ! = repeats disagree; [ ] = another dose, or the depositor's remark. The entries come from a sample that favours hits as a whole.

SMILES	Marburg entry inh	Lassa entry inh	AMA1 RON2 block	CHX counter	Shiga toxin inh
Cc1ccc(-n2ncc3c(NC4CCCCC4)ncnc32)cc1Cl	nt	7%[46.1 µM]	nt	nt	nt
O=C1NC(=O)N(Cc2ccco2)C(=O)/C1=C\c1cccn1CCOc1ccc(Cl)cc1	12%	-15%	-26%	-4	-11
COc1cccc(C(=O)NC2CC3CCCC(C2)N3CC(=O)Nc2ccccc2C(F)(F)F)c1 (stereo not given)	11µM*	?	-8%	-3	3
N#Cc1ccc(C(=O)NCC2CCCCC2)cc1	nt	nt	-10%	11*	51*
O=[N+]([O-])c1nn(-c2ccc3c(c2)OCCO3)n(O)c1=NCc1ccc(F)cc1Cl	24%[46.1 µM]	?	10%	50*	131*
CCOc1ccc(OCc2ccc(C(=O)Nc3cccnc3)cc2)cc1	nt	nt	3%	nt	nt
OCCNc1nc(Nc2ccccc2)nc2ccccc12	?	-22%	-1%	7	22
N#CC1=C(N)Oc2cc(O)ccc2C1c1cccs1 (stereo not given)	-19%	-15%	-6%	3	-10
O=C(/C=C/c1ccccc1[N+](=O)[O-])NCc1ccc(Cl)cc1	2%[46.1 µM]	6%	0%	-1	32
COc1cccc(/C=N/Nc2nc(N3CCCC3)nc(N3CCCC3)n2)c1O	26µM*	16%	0%	3	23
Cc1cc(OCC(=O)OCC(=O)N2CCCCC2)ccc1Cl	nt	nt	-3%	nt	nt
COc1ccc(N2CCN(C(=O)c3ccc(CS(=O)Cc4ccc(Cl)cc4)o3)CC2)cc1 (stereo not given)	?	11%[46.1 µM]	-2%	8	-8
CC(C)(C)n1c(O)c2ccc(C(=O)N=NC(=O)c3ccccc3)cc2c1O	-11%	-7%	61%	27*	33
CCOC(=O)COc1ccccc1C1Nc2ccccc2C(=O)N1c1cccc(Cl)c1 (stereo not given)	2%	?	-3%	36*	66*
Cc1cc(C)c(NC(=O)c2sc3nc(C)[nH]c(=O)c3c2C)c(C)c1	nt	nt	nt	-2	-9
CCOc1ccc(C2C(C(=O)c3ccco3)=C(O)C(=O)N2CCCn2ccnc2)cc1OC (stereo not given)	1%[46.1 µM]	8%[46.1 µM]	-9%	16*	11
Cc1c(C(=O)NCc2cccs2)oc2ccccc12	?	-24%	32%	19*	30*
COc1ccc(CCNC(=O)CCc2nnc(Cc3ccc4c(c3)OCO4)o2)cc1	16%	?	-4%	-3	9
CCOC(=O)C1=C(C)C(c2cccc(Oc3ccccc3)c2)NC(=S)N1 (stereo not given)	?	8.9µM*	30%	1	6
O=C(c1ccco1)N(c1ccccn1)c1ccccn1	14%	2%	48%	-2	7
O=C(Nc1ccnc(=O)[nH]1)c1sc2ccccc2c1Cl	nt	nt	15%	-1	-6
Cc1ccc(O)c(NC(=S)NC(=O)C(C)C)c1	2%	4%	35%	16*	52*
C=C(Cl)COc1ccc2c(CC)cc(=O)oc2c1	-16%	-17%	4%	1	-19
COC(=O)C1=C[C@@H](C(=O)OC)[C@@H]2C3=C(C(=O)[C@]2(C)NC(=O)c2ccccc2)[C@H](C)[C@@H]2C(=O)NC(=O)[C@@H]2[C@@H]3C1	nt	nt	nt	-5	-10
CCc1ccccc1N(CC)C(=O)c1c(C)oc2ncnc(N3CCOCC3)c12	nt	-1%[46.1 µM]	nt	nt	nt
SMILES	Marburg entry inh	Lassa entry inh	AMA1 RON2 block	CHX counter	Shiga toxin inh
O=C(Nc1ccccc1C(=O)NC1CCCCC1)c1ccco1	-6%	-4%	3%	-3	-4
NC(=O)c1cc2c(s1)-c1cc(Cl)ccc1SC2	nt	nt	-8%	20*	51
O=C(Cn1c(C(=O)NCc2ccco2)cc2sccc21)c1ccccc1	4%	nt	-22%	24*	-3
COc1ccc(C(c2nnnn2CCc2ccccc2)N2CCN(C3CCCC3)CC2)cc1 (stereo not given)	?	?	9%	42*	60*
CN(C)c1ccc(/C=C/C(=O)c2cccc(Br)c2)cc1	4%	1%	96%	64*	127*
Cc1cccc(-c2nc(Cn3c(SCc4cccc(C(F)(F)F)c4)nc4ccncc43)c(C)o2)c1	-7%[46.1 µM]	-20%[46.1 µM]	nt	nt	nt
CC1=C([N+](=O)[O-])C(c2ccc(Cl)cc2)NC(=O)N1C (stereo not given)	6%[46.1 µM]	8%[46.1 µM]	0%	1	-7
CC(C)(CNC(=O)c1cc2c(s1)CCCC2)N1CCOCC1	7%	3%[46.1 µM]	-17%	nt	nt
O=C(Nc1cccc(C(F)(F)F)c1)c1c(O)c2ccccc2[nH]c1=O	nt	nt	3%	-6	25
COc1ccccc1C/C(N)=N/OC(=O)COc1ccc2ccccc2c1	3%	15%	72%	-3	-9
COc1cc(NC(=O)c2nnn(CC(=O)Nc3ccccc3)c2N)cc(OC)c1	nt	9%[46.1 µM]	nt	nt	nt
CC(=O)Nc1nc(=O)c2ccccc2s1	11%	-18%	-5%	-7	32
O=c1c2ccccc2nc(/C=C/c2ccc(Br)cc2)n1CCO	?	?	-16%	nt	nt
COc1ccc(CNC(=O)C/C(C)=N/NC(=O)C23CC4CC(CC(C4)C2)C3)cc1	3%[46.1 µM]	-1%	46%	29*	53*
Nc1nc2c(ncn2[C@@H]2O[C@H](CNS(=O)(=O)c3cccnc3)[C@@H](O)[C@H]2O)c(=O)[nH]1	nt	nt	4%	nt	nt
O=C(Nc1cccc(O)c1)c1c(O)c2ccccc2[nH]c1=O	nt	nt	59%	48*	38*
CC(C)(C)c1nnc(NC(=O)c2cccnc2)s1	nt	nt	0%	21*	28
Cc1cc(NC(=O)CN2CCCC(C)C2)no1 (stereo not given)	-16%[46.1 µM]	-10%	7%	13*	49*
COc1ccccc1C(=O)NCCn1cc(SCC(=O)Nc2cc(C)on2)c2ccccc21	-13%	?	-3%	5	5
Cc1csc(SCC(=O)Nc2nc(-c3ccccc3)cs2)n1	16%	-2%	-6%	13*	27
O=C(OCC(=O)N1CCCC1)c1ccc(Cl)c([N+](=O)[O-])c1	-1%[46.1 µM]	-1%[46.1 µM]	1%	7	29
COc1ccc(NC(=S)Nc2ccc3nsnc3c2)cc1	?	20%	57%	41*	61
COC(=O)c1coc(-c2ccc(C)cc2)c1C(=O)OC	27%	?	0%	39*	66*
COc1ccc(C(=O)Nc2ccnn2C2CCN(C(=O)c3cccnc3)CC2)cc1	13%	3%	-16%	30*	60*
Cc1cccc(OCC(=O)NCC(=O)N/N=C/c2cc(Br)cc(Br)c2O)c1	?	-13%	-6%	3	-7
SMILES	Marburg entry inh	Lassa entry inh	AMA1 RON2 block	CHX counter	Shiga toxin inh
O=C(COc1ccccc1Cl)NCCc1ccc2c(c1)OCCO2	?	15%	12%	42*	58*
COc1ccc(NC(=O)CSc2nnc(-c3ccco3)c(-c3ccco3)n2)cc1OC	?	?	-5%	4	1
CCC(=O)N1CCc2cc(Br)cc(S(=O)(=O)N3CCCC(C(=O)NCc4cccc(OC)c4)C3)c21 (stereo not given)	-25%[46.1 µM]	12%[46.1 µM]	nt	nt	nt
C=C1C(=O)OC2C1CCC(C)=C1C(=O)C3OC3(C)C12 (stereo not given)	nt	nt	-1%	nt	nt
Cc1cccc(C(=O)Nc2ccc3c(c2)ncn3C)c1	?	?	10%	51*	69*
Oc1ccc(C2=NNC(=NCc3ccc4c(c3)OCO4)SC2)c(O)c1	?	-12%	53%	32*	14
COc1ccc(-c2cc3nc(C)cc(NCCO)n3n2)cc1	11%	?	6%	22*	24

Screening data: PubChem, National Center for Advancing Translational Sciences (NCATS)
